What all share (experiment): qHTS profiling for inhibitors of Plasmodium falciparum proliferation (AID 504749); further: nearly all actives have a fitted effect of over 60% in size
Holding throughout (conditions): P. falciparum in erythrocytes, SYBR Green DNA, 72 h; series mostly up to 28.7 µM

One assay relates to CP269. The essentials:
(§1)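 In a 72 h erythrocytic culture (37 C, humidified, 5% CO2) at 2.5% hematocrit and 0.3% starting parasitemia, compounds were tested; SYBR Green I in detergent lysis buffer stained parasite DNA overnight.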

A further assay deals with CP286. A digest of the protocol: as §1
A further assay has as its system CP291. A digest of the protocol:
as §1

A further assay concerns CP297. A digest of the protocol: as §1
The next assay relates to CP305. The essentials: as §1
Another assay relates to CP315. A digest of the protocol:
as §1

The subject of a further assay is CP325. The essentials: as §1
A further assay relates to CP329. The essentials: as §1
For another assay, the system named is CP335. A digest of the protocol: as §1
Another assay relates to DFO2036. The essentials:
as §1

A further assay has as its system DIV14. A digest of the protocol: as §1
A further assay deals with DIV17. A digest of the protocol:
as §1

In the next assay the test system is DIV30. The essentials:
as §1

A further assay concerns Dd2. A digest of the protocol:
as §1

A further assay relates to ECU. A digest of the protocol: as §1
The next assay concerns FAB9. The essentials: as §1
The test system of a further assay is GB4. The essentials:
as §1

Another assay relates to HB3. The essentials: as §1
The next assay concerns ICS. The essentials: as §1
Another assay relates to JCK. The essentials:
as §1

Inconclusive results are not listed. Activity calls are given as the source filed them. The call rests on the fitted dose curve; in most records, active means well fitted inhibition curve with a large enough effect; inconclusive means small, poorly fitted or top-dose-only effect; inactive means flat fitted curve, though single readings scatter.
Potency means the concentration at half of the fitted maximal effect.

As for `CCc1cc(C(N)=S)ccn1`, the Potency entry in the assay with CP269, with CP286, in the assay with CP291, in the assay on CP297, in the assay on CP305 and with CP315 was “inactive” throughout. Also, the Potency entry in the assay with CP325, in the assay with CP329, in the assay with CP335, with DFO2036, in the assay with DIV14 and with DIV17 was “inactive” in each case. For the same compound, the Potency result in the assay with DIV30, in the assay on Dd2, with ECU, in the assay with FAB9, with GB4 and with HB3 was “inactive” each time. In addition, the Potency result in the assay with ICS and with JCK was “inactive” throughout.

As for `CN(CCOc1ccc(CC2SC(=O)NC2=O)cc1)c1ccccn1` (stereo not given), the Potency entry in the assay on CP269, in the assay on CP286, in the assay with CP291, in the assay on CP297, in the assay on CP305 and with CP315 was “inactive” throughout. Further, the Potency result in the assay on CP325, with CP329, in the assay with CP335, with DFO2036, with DIV14 and in the assay on DIV17 was “inactive” throughout. Moreover, the Potency entry with DIV30, in the assay with Dd2, in the assay on ECU, in the assay with FAB9, in the assay on GB4 and in the assay on HB3 was “inactive” in each case. In addition, the Potency entry in the assay with ICS and in the assay with JCK was “inactive” throughout.

Regarding `CN(C)c1ccc(C(=C2C=CC(=[N+](C)C)C=C2)c2ccc(N(C)C)cc2)cc1`, the Potency is 239 nM (active) in the assay with CP269; 178 nM (active) in the assay with CP286; 675 nM (active) with CP291; 953 nM (active) with CP297; 338 nM (active) with CP305; 953 nM (active) with CP315. In addition, the Potency in the assay on CP325 was 478 nM (active); in the assay with CP329 it was 601 nM (active); with CP335 it was 301 nM (active); with DFO2036, 199 nM (active); in the assay on DIV14, 478 nM (active); with DIV17, 601 nM (active). Besides, the Potency in the assay with DIV30 was 478 nM (active); in the assay on Dd2 it was 158 nM (active); in the assay on ECU, 355 nM (active); with FAB9 it was 355 nM (active); in the assay on GB4, 239 nM (active); in the assay on HB3, 631 nM (active). In addition, the Potency in the assay with ICS is 251 nM (active); in the assay on JCK it was 631 nM (active).

On to `CC(C)NCC(O)c1ccc(NS(C)(=O)=O)cc1` (stereo not given), for which the Potency entry with CP269, in the assay with CP286, with CP291, with CP297, in the assay on CP305 and with CP315 was “inactive” in each case. In addition, the Potency entry with CP325, in the assay on CP329, with CP335, in the assay on DFO2036, in the assay with DIV14 and with DIV17 was “inactive” in each case. Besides, the Potency result with DIV30, with Dd2, in the assay with ECU, with FAB9, in the assay on GB4 and in the assay on HB3 was “inactive” each time. Also, the Potency result with ICS and in the assay with JCK was “inactive” in each case.

In the case of `CCCN[C@H]1CCc2nc(N)sc2C1`, the Potency entry in the assay with CP269, in the assay with CP286, in the assay on CP291, in the assay on CP297, in the assay with CP305 and in the assay on CP315 was “inactive” throughout. Moreover, the Potency result in the assay with CP325, in the assay with CP329, in the assay on CP335, in the assay on DFO2036, in the assay with DIV14 and with DIV17 was “inactive” each time. The Potency entry in the assay on DIV30, with Dd2, with ECU, with FAB9, in the assay with GB4 and with HB3 was “inactive” throughout. Also, the Potency result with ICS and with JCK was “inactive” in each case.

Turning to `Cc1cccc(Nc2ccncc2S(=O)(=O)NC(=O)NC(C)C)c1`, the Potency result with CP269, in the assay with CP286, in the assay with CP291, in the assay with CP297, in the assay on CP305 and with CP315 was “inactive” each time. Also, the Potency result with CP325, in the assay with CP329, in the assay on CP335, in the assay on DFO2036, in the assay on DIV14 and in the assay on DIV17 was “inactive” in each case. Further, the Potency result with DIV30, in the assay on Dd2, in the assay with ECU, with FAB9, in the assay with GB4 and in the assay on HB3 was “inactive” in each case. The Potency result in the assay on ICS and with JCK was “inactive” in each case.

With `NCCCC(O)(P(=O)(O)O)P(=O)(O)O`, the Potency entry in the assay with CP269, in the assay on CP286, with CP291, in the assay on CP297, with CP305 and in the assay on CP315 was “inactive” throughout. Further, the Potency result in the assay with CP325, in the assay with CP329, with CP335, in the assay with DFO2036, in the assay with DIV14 and with DIV17 was “inactive” each time. Moreover, the Potency result in the assay with DIV30, with Dd2, with ECU, in the assay with FAB9, in the assay with GB4 and with HB3 was “inactive” throughout. Besides, the Potency result in the assay on ICS and in the assay with JCK was “inactive” throughout.

With `COc1cnc(NS(=O)(=O)c2ccc(N)cc2)nc1`, the Potency entry in the assay with CP269, in the assay on CP286, in the assay with CP291, in the assay with CP297, in the assay on CP305 and in the assay with CP315 was “inactive” throughout. In addition, the Potency result in the assay with CP325, in the assay on CP329, in the assay on CP335, with DFO2036, in the assay with DIV14 and in the assay with DIV17 was “inactive” in each case. The Potency entry in the assay with DIV30, in the assay on Dd2, with ECU, in the assay with FAB9, in the assay on GB4 and in the assay on HB3 was “inactive” in each case. Besides, the Potency result in the assay with ICS and with JCK was “inactive” in each case.

On to `C[C@]12C=CC(=O)C=C1CC[C@@H]1[C@@H]2C(=O)C[C@@]2(C)[C@H]1CC[C@]2(O)C(=O)CO`, for which the Potency result in the assay on CP269, in the assay with CP286, with CP291, in the assay on CP297, in the assay with CP305 and in the assay with CP315 was “inactive” each time. Further, the Potency entry with CP325, in the assay with CP329, with CP335, in the assay on DFO2036, in the assay on DIV14 and with DIV17 was “inactive” in each case. Also, the Potency result in the assay with DIV30, in the assay with Dd2, in the assay on ECU, in the assay on FAB9, in the assay with GB4 and with HB3 was “inactive” in each case. For the same compound, the Potency entry in the assay on ICS and in the assay on JCK was “inactive” each time.

For `NC(N)=NC(N)=NCCc1ccccc1`, the Potency entry in the assay with CP269, in the assay on CP286, in the assay on CP291, in the assay on CP297, in the assay with CP305 and in the assay on CP315 was “inactive” throughout. Further, the Potency result in the assay on CP325, in the assay on CP329, with CP335, with DFO2036, in the assay on DIV14 and with DIV17 was “inactive” in each case. Further, the Potency entry with DIV30, in the assay with Dd2, in the assay with ECU, in the assay with FAB9, in the assay on GB4 and with HB3 was “inactive” throughout. The Potency entry in the assay on ICS and in the assay on JCK was “inactive” throughout.

As for `O=C(O)c1cc(=O)[nH]c(=O)[nH]1`, the Potency result in the assay with CP269, with CP286, in the assay with CP291, in the assay with CP297, in the assay on CP305 and in the assay with CP315 was “inactive” each time. The Potency entry in the assay with CP325, with CP329, in the assay with CP335, in the assay with DFO2036, in the assay on DIV14 and in the assay with DIV17 was “inactive” each time. Besides, the Potency entry with DIV30, with Dd2, in the assay with ECU, in the assay with FAB9, in the assay with GB4 and in the assay on HB3 was “inactive” in each case. In addition, the Potency result in the assay with ICS and with JCK was “inactive” in each case.

Take `N[C@@H](C(=O)N[C@@H]1C(=O)N2C(C(=O)O)=C(Cl)CS[C@H]12)c1ccccc1`: the Potency entry in the assay on CP269, in the assay with CP286, in the assay with CP291, in the assay on CP297, with CP305 and in the assay on CP315 was “inactive” each time. Besides, the Potency entry with CP325, with CP329, in the assay with CP335, with DFO2036, with DIV14 and with DIV17 was “inactive” each time. Moreover, the Potency result in the assay with DIV30, in the assay on Dd2, in the assay with ECU, in the assay with FAB9, with GB4 and in the assay with HB3 was “inactive” each time. For the same compound, the Potency entry with ICS and in the assay on JCK was “inactive” each time.

(Values after PubChem BioAssay (NCATS).)
